Source: PubChem BioAssay
FUS suppressor – rescues growth of FUS-expressing yeast; S. cerevisiae FUS-expressing, growth rescue, OD600, 24 h; Potency, µM (series often up to 76.6 µM), usual class: activators; hit rate 0.24% among 390,000;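 note: potency is the fitted concentration of half-maximal effect; plate controls were DMSO vehicle for no effect and reference control for full effect; nearly all actives have a fitted effect of over 55% in size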
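Restored growth of FUS-toxic S. cerevisiae, read as 600 nm absorbance after 24 h at 30C in galactose medium (starting OD 0.005). Controls CP55940 and DMSO.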
PTHR1 agonist – agonists of human PTHR1 parathyroid hormone receptor; HEK293 GP2 PTHR1 cells, GloSensor cAMP luminescence, 1 h; Potency, µM (top dose mostly 115 µM), inactives show top-dose activation, usual class: activators; hit rate 0.075% among 410,000; note: potency is the fitted concentration of half-maximal effect; nearly all actives have a fitted effect of over 55% in size
Target sequence (Q03431 whole entry, looked up): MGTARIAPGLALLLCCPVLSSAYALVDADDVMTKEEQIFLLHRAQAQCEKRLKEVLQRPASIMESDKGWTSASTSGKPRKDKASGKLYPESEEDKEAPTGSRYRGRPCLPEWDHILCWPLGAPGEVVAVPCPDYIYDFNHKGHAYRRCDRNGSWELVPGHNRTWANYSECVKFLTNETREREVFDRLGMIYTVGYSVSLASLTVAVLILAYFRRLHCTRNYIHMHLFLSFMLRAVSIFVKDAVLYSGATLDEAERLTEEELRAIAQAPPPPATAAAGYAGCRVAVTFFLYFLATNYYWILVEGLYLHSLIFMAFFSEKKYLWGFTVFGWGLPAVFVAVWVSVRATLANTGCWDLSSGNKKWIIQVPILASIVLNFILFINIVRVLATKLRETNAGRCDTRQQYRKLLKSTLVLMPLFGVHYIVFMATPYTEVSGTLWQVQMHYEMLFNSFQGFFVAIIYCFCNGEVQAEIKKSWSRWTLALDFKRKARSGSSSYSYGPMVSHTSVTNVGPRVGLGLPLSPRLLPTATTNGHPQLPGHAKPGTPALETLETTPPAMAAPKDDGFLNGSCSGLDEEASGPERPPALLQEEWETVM
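HEK-293-derived GP2 cells expressing PTHR1 and a GloSensor cAMP reporter, 3,000/well, plated overnight, given luciferin plus IBMX (each 0.5 mM as added) for 1 h at 37 °C, then compound for 1 h at 37 °C. Luminescence was read after 15 min at room temperature.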
TDP-43 yeast inh – TDP-43 toxicity inhibition in yeast; hit rate 1.8% among 410,000; TDP-43 expressing yeast growth rescue, BacTiter-Glo, 24 h; AID 652104; Potency, µM (highest dose often 46.1 µM), inactives show at the highest dose growth rescue (activation), usual class: activators; note: potency is the fitted concentration of half-maximal effect; % of control where 0% means no effect; nearly all actives have a fitted effect of over 50% in size
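In this qHTS, compounds that restore growth of yeast expressing TDP-43 appear as activators. Cells (OD600=0.02, galactose medium, raffinose-pregrown) are incubated with compound 24 hr at 30 deg C and growth is quantified by BacTiter-Glo.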
aSyn yeast inh – rescues yeast growth from alpha-synuclein toxicity; Yeast expressing alpha-synuclein, growth rescue, BacTiter-Glo, 24 h; Potency, µM (top dose mostly 46.1 µM), without a hit: top-dose growth rescue (activation), actives largely listed as activators; hit rate 0.14% among 370,000; AID 652106; note: potency is the fitted concentration of half-maximal effect; % of control where 0% means no effect; nearly all actives have a fitted effect of over 65% in size
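Galactose-induced alpha-syn yeast (OD600=0.02, raffinose-pregrown) + pinned cpd, 24 hr, 30 deg C; growth by BacTiter-Glo luminescence. Growth restoration scores as activation.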
LDHA block – inhibitors of human lactate dehydrogenase A | P00338 | purified LDHA, NADH/diaphorase-resazurin fluorescence; active compounds read low | activity change, % (values are at about 110 or 230 µM) | hit rate 0.15% among 480,000 | AID 1347041; in the data active = activity change below about -30%; inconclusive = mostly about -25% to -30%;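 note: plate controls were DMSO wells for no effect and wells without enzyme for full effect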
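Remaining NADH was detected by diaphorase (0.133 mg/mL) converting 37 µM resazurin to fluorescent resorufin, read at 0 and 20 minutes. The preceding 5-minute room-temperature reaction used 2 nM LDHA, 0.2 mM sodium pyruvate and 0.06 mM NADH at pH 7.4.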
Abeta rescue – restores growth of yeast expressing A-beta42 peptide. yeast expressing A-beta42, growth rescue, OD600, 48 h; response scale: 0% DMSO, 100% iron-clioquinol control. Potency, µM (titrated, usually from 46.1 µM), usual class: activators. hit rate 0.063% among 410,000. AID 1347071; note: potency is the fitted concentration of half-maximal effect; nearly all actives have a fitted effect of over 55% in size
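Yeast A-beta toxicity model in growth medium with pinned compounds, 48 h at 30 C; growth read as absorbance at 600 nm. Normalized to FeCl3/clioquinol equimolar mix (positive) and DMSO (negative).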
* hit, by the source's call; i = inactive; ? = inconclusive; nt = not tested or not shown; [ ] = dose if it differs, or a comment. In the library only some 1.9% were active in any assay of this set; here they are far more common. Unless noted, calls come from the whole dose curve; as a rule, active = well fitted curve in the direction sought with a large enough effect; inconclusive = small, poorly fitted or top-dose-only effect, or another doubt; inactive = no such curve, though single readings can be large; an effect the other way counts as inactive or inconclusive.

SMILES	FUS suppressor	PTHR1 agonist	TDP-43 yeast inh	aSyn yeast inh	LDHA block	Abeta rescue
CCc1ccc(OCC(=O)NNC(=O)c2cnccn2)c(Br)c1	i	i	25µM*	?	1	25µM*
C/C(=N/OCc1ccc(C(N)=O)cc1)c1cc2ccccc2o1	nt	nt	nt	nt	-3	nt
Cc1cccc(C)c1NC(=O)CC1(C(=O)O)CCCCC1	nt	nt	nt	nt	2	nt
N#CC1=C(N)OC2=C(C(=O)CCC2)C1c1ccc(-c2ccccc2)o1 (stereo not given)	nt	nt	nt	nt	46	nt
COc1cccc(-c2nc(N3CCC(C)CC3)c3ccccc3n2)c1O	i	i	-8%	17%	5	i
COc1ccc(NC(C)=O)cc1NC(C)C(=O)N(C)Cc1cccc(F)c1 (stereo not given)	nt	nt	nt	nt	0	nt
CC(C1CC1)N(C)Cc1nnc(-c2ccc(Br)o2)o1 (stereo not given)	nt	nt	nt	nt	-20	nt
Cc1ccc(NC(=O)c2ccc(=O)n(CCOc3ccccc3)n2)cc1F	nt	nt	nt	nt	4	nt
C#CCOc1c(Cl)cc(/C=C2/C(=O)ON=C2C)cc1OCC	i	-28%	18µM*	5%	-2	i
O=S(=O)(c1ccccc1Br)N1CCN(c2ncccn2)CC1	i	-23%	13µM*	?	-4	i
CC(=O)Nc1nc2c(s1)CCc1ccccc1-2	i	i	20%	10%	-3	nt
O=[N+]([O-])c1nn(-c2ccc(Cl)cc2)n(O)c1=NCc1cccnc1	nt	-4%	13µM*	1%	-2	i
Cc1ccc(S(=O)(=O)N2CCC(C)CC2)c([N+](=O)[O-])c1	i	-42%	18µM*	14%	-14	i
COc1ccc(N(CC(=O)NC2CC3CCC2C3)S(=O)(=O)c2ccc(C)cc2)cc1 (stereo not given)	nt	-14%	-9%	-8%	-7	i
COc1ccc(C(C)(NC(C)=O)c2nc(-c3cccc(C(F)(F)F)c3)cs2)cc1 (stereo not given)	?	-15%	35µM*	4%	-1	i
CC(=O)NCc1ccc(C(=O)OC(C)C(=O)C23CC4CC(CC(C4)C2)C3)cc1 (stereo not given)	nt	nt	nt	nt	7	nt
CC(=O)[C@H]1CC[C@H]2[C@@H]3CC=C4C[C@@H](O)CC[C@]4(C)[C@H]3CC[C@]12C	i	i	-4%	12%	-8	i
COc1cc(CC(=O)OCc2c(F)cccc2Cl)cc(OC)c1OC	nt	nt	nt	nt	1	nt
CC(C)C(=O)NCc1ccc(-c2nc3ccccc3s2)cc1	nt	nt	nt	nt	-9	nt
CCCn1nc(C(=O)N2CCN(S(=O)(=O)c3ccc(C)c(C)c3)CC2)c2ccccc2c1=O	?	-30%	35µM*	-40%	-1	i
COC(=O)c1cccc2c1-c1ccccc1/C2=N/O	i	i	13µM*	-20%	-3	i
Cc1nn(C)c(C)c1CNCc1ccc(N2CCOCC2)nc1	nt	nt	nt	nt	10	nt
S=C(NCc1ccc(Cl)cc1)Nc1ccc2ccccc2c1	nt	nt	nt	nt	6	nt
CCn1nc(C(=O)OCc2ccc(C(C)(C)C)cc2)c2ccccc2c1=O	nt	nt	nt	nt	12	nt
Cc1ccc(-c2nnc(N3CCN(C(=O)COc4cccc(C)c4)CC3)c3ccccc23)cc1	i	-43%	4%	0%	0	i
SMILES	FUS suppressor	PTHR1 agonist	TDP-43 yeast inh	aSyn yeast inh	LDHA block	Abeta rescue
O=C(Nc1ccc2c(c1)OCO2)C1Cc2c(-c3ccc4c(c3)OCO4)ccnc2O1 (stereo not given)	i	i	28µM*	6%	-1	i
CC(=O)Oc1[nH]c(=O)c2cccc3c2c1CCC3	i	i	28µM*	-4%	?	i
Cc1ccc(-c2cnc3c(Nc4cccc(OC(F)(F)C(F)F)c4)nccn23)cc1	i	-45%	9%	-17%	-39*	i
C#CCOCCOCCOCCNc1nc(N2CCN(C(=O)CCCCCCCCCCNC(=O)[C@H](CCCCN)n3cc(C[C@@H](C)CC)nn3)CC2)nc(N2CCN(C(=O)CCCCCCCCCCNC(=O)[C@H](CCCN=C(N)N)n3cc(C[C@@H](C)CC)nn3)CC2)n1	10µM*	i	-84%	-62%	3	i
CCCCCOc1ccc(/C=C/C(=O)c2ccc(O)cc2)cc1OC	nt	nt	nt	nt	12	nt
CC(=O)NCc1ccc(-c2nc3ccccc3s2)cc1	i	-47%	6%	1%	3	i
